Drawing on PubChem BioAssay AID1347076 (National Center for Advancing Translational Sciences (NCATS), 2019), this text covers Potency for 96 molecules.

Each structure is given as a SMILES string. The campaign covered roughly 400,000 compounds. About 13,000 (3.2%) were called active. A call without a number means that no potency is given here. Inconclusive results (about 18%) are left out. The sample holds actives, similar compounds and a random draw of the others, so the mix is not that of the screen. Calls follow the shape of the dose curve; as a rule, active = well fitted cell-killing curve with a large enough effect; inconclusive = small, poorly fitted or top-dose-only effect, or effect the other way; inactive = flat fitted curve, though single readings scatter.
Potency is read from the fitted curve at half-maximal effect.

The nature of this test: qHTS assay for MDR1-selective chemotherapeutics: Primary screen using the drug-selected MDR subline cells KB-V1. Also: nearly all actives have a fitted effect of over 60% in size. Conditions: KB-V1 MDR cells viability, CellTiter-Glo, 72 h; series mostly up to 46.1 µM. An outline of the steps: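 Drug-selected KB-V1 cells, grown in DMEM lacking phenol red with 10% FBS, receive compound titrations; after three days at 37 degrees C, surviving cell ATP is quantified by CellTiter-Glo luminescence and responses normalized and curve-fitted.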
As for `Cc1ccc(C(=O)CSc2nc3ccccc3c(=O)n2N)o1`, the Potency was 11.6 µM (active). Under `CC1=C(C(=O)N2CCOCC2)CC(CC(=O)NCCCN(C)C)C(=O)N1Cc1ccc(C(C)(C)C)cc1` (stereo unspecified) stands “inactive”.

In the case of `COC(=O)c1ccccc1NC(=O)c1cnn(-c2ccc(F)cc2)c1-n1cccc1`, the Potency entry was “inactive”. Take `COc1ccc(C(=O)NC2CC2)cc1OC1CCN(C/C=C/c2ccccc2)CC1`: the Potency was 16.4 µM (active). Under `CCOc1ccc(CNC(=O)c2ccc3c(c2)nnn3C2CCCC2)cc1` stands “inactive”; under `CCOc1cc(N2CCOCC2)c(OCC)cc1NC(=O)COc1cccc(Cl)c1`, “inactive”. Under `Cc1ccc(F)c(S(=O)(=O)NC(=O)C2(C)CCN2C(=O)CCc2cccs2)c1` (stereo unspecified) stands “inactive”; under `Cc1ccc(CC2CC(=O)N(c3cc(C)ccc3C)C2=O)cc1` (stereo unspecified), “inactive”. Under `O=C(Nc1cccc(S(=O)(=O)N2CCCCC2)c1)c1ccc2c(c1)OCO2` stands 3.26 µM (active). On to `NC(=O)C1CCN(c2ncc(-c3ccc(Cl)cc3)s2)CC1`, for which the Potency entry is “inactive”. For `COc1ccc(C(=O)Nc2ccc(N3CCC(C)CC3)cc2)cc1Br`, the Potency result was “inactive”. The result for `COc1ccc(CCNc2nc(-c3ccc(F)cc3)cc(C(F)(F)F)n2)cc1OC` reads “inactive”; that for `O=S(=O)(NCCc1csc(-c2ccccc2)n1)c1cccnc1`, “inactive”; that for `C[C@H](CO)N1C[C@H](C)[C@@H](CN(C)S(=O)(=O)c2ccc(F)cc2)OCc2cnnn2CCCC1=O`, “inactive”.

Turning to `COCCNc1ncnc2c1ncn2[C@H]1CN(CCN2CCOCC2)C[C@@H](CO)O1`, the Potency entry was “inactive”. The result for `CC(=O)Nc1ccc(NC(=O)CSc2nnnn2-c2ccccc2F)cc1` reads “inactive”; that for `O=C(COC(=O)c1cccc(Cl)c1Cl)NC1CCCCCC1`, “inactive”; that for `Cn1c(=O)c2c(SCC(=O)NCC3CCCO3)nc(-c3ccccc3F)nc2n(C)c1=O` (stereo unspecified), “inactive”. Under `Cn1c(C(=O)NCCCN2CCCCC2)cc2sccc21` stands “inactive”; under `COc1ccc(CCNC(=O)c2cc3sccc3n2C)cc1OC`, 20.6 µM (active); under `Cc1ccc(C(C)C)cc1OCC(=O)Nc1ccccc1N1CCCC1`, “inactive”. In the case of `NCCCNC(=S)NCCCN(Cc1ccc(Cl)cc1)c1ccc(Br)cn1`, the Potency result is “inactive”. On to `CC1(C(=O)O)CCCN(C(=O)/C=C/c2ccccc2)C1` (stereo unspecified), for which the Potency result is “inactive”. Under `COc1ccccc1Cc1c(-c2ccc(Cl)cc2)nc2ccc(Cl)cn12` stands “inactive”. Under `CC/C(C)=N/Nc1nc2sc3c(c2c(=O)[nH]1)CC(C)(C)OC3` stands “inactive”. Under `COCCNc1nc(NCc2ccc(NC(C)=O)cc2)c2sccc2n1` stands “inactive”.

Take `CNC(=O)c1sc(NCc2ccccc2OC)nc1C`: the Potency entry is “inactive”. The result for `COc1ccc(CC(N)c2csc(NC(=O)NC(c3ccccc3)c3ccccc3)n2)cc1` (stereo unspecified) reads “inactive”. Take `COC(=O)Cc1[nH]n(-c2nc3ccccc3s2)c(=O)c1C(C)=Nc1ccc(OC)cc1`: the Potency was 9.2 µM (active). Under `Cc1nc2c(OCC(=O)C(C)(C)C)cccn2c1N(C)Cc1cccs1` stands “inactive”. For the molecule `O=C1c2ccccc2-c2ccccc2NC1O` (stereo unspecified), the Potency result is “inactive”. For `CCn1c2c(c(=O)n3ncc(C(=O)N4CCN(c5ccccc5)CC4)c13)CN(Cc1ccc(OC)cc1)CC2`, the Potency entry was “inactive”. On to `COC(=O)C[C@H]1C[C@@H]2c3cc(NC(=O)Nc4ccccc4)ccc3O[C@@H]2[C@@H](CO)O1`, for which the Potency result was “inactive”. The result for `O[C@@H]1C[C@H](c2ccccc2)N(Cc2cccs2)C[C@H]1n1cc(C2CC2)nn1` reads “inactive”; that for `O=C(Nc1cccn(Cc2c(Cl)cccc2Cl)c1=O)c1ccc(Cl)cc1`, 3.66 µM (active); that for `CC1=C(C(=O)N2CCOCC2)CC(CC(=O)NCCN2CCOCC2)C(=O)N1CCC1=CCCCC1` (stereo unspecified), “inactive”. Under `Cc1cc(=O)[nH]c(SCC(=O)Nc2ccc(Br)cc2)n1` stands “inactive”; under `Cc1cc2nn(-c3ccc(Cl)cc3)nc2cc1NC(=O)C(C)C`, “inactive”. The result for `C=CCNc1scc(-c2ccccc2)[n+]1CC=C` reads “inactive”; that for `CCN(CC(=O)Nc1ccccc1OC)C(=O)CC1CC2CCC1C2` (stereo unspecified), 16.4 µM (active). With `CCCS(=O)(=O)NC(=O)C1(C)CCN(C(=O)c2sccc2C)C1` (stereo unspecified), the Potency entry is “inactive”. In the case of `CC(C)CNC(=O)C1(C)CCCN1C(=O)CSc1ccccc1` (stereo unspecified), the Potency entry is “inactive”. The result for `COCCNc1nc(-n2nc(C)cc2C)nc2sc3c(c12)CCCC3` reads 9.2 µM (active); that for `CC1(C(=O)NS(=O)(=O)c2ccccc2)CCN1C(=O)C/C=C/c1ccccc1` (stereo unspecified), “inactive”. Regarding `CCc1ccc(-n2nc(C)c3c(C)cc(=O)n(CC(=O)Nc4ccc(F)cc4C)c32)cc1`, the Potency entry was “inactive”.

Regarding `Cc1ccccc1OCCOc1ccc([N+](=O)[O-])cc1/C=N/n1cnnc1`, the Potency was 8.2 µM (active). As to `Brc1ccc2nc(-c3ccccc3)c(Cc3ccccc3)n2c1`, the Potency entry is “inactive”. As to `CCN(CC)c1ncnc2c1ncn2[C@H]1CN(Cc2cccs2)C[C@@H](CO)O1`, the Potency result is “inactive”. Under `COC(=O)c1cc2occc2n1Cc1nc(-c2ccc(C)cc2)oc1C` stands “inactive”; under `O=C(NCC1CCCO1)c1cc2c([nH]c3ccccc32)c(-c2ccc(F)cc2)n1` (stereo unspecified), 11.6 µM (active); under `CN(c1ccccc1)S(=O)(=O)c1ccc(C(=O)NCCc2ccccc2)cc1`, “inactive”. As to `CCOc1ccc2[nH]c(=S)sc2c1`, the Potency result was “inactive”. Under `Cc1ccc(C)c(N2CCN(C(=O)C3CCC(CNS(=O)(=O)c4cccs4)CC3)CC2)c1` (stereo unspecified) stands “inactive”; under `c1coc(CNc2ncnc3ccccc23)c1`, “inactive”; under `CN1CCN(c2ccc([N+](=O)[O-])c(Sc3nc4ccccc4[nH]3)c2)CC1`, 14.6 µM (active).

For the molecule `COc1ccc(-c2nn(-c3ccccc3)cc2C(=O)Nc2nccs2)cc1OC`, the Potency result is “inactive”.

Consider `COCCNc1nc(N)c([N+](=O)[O-])c(N2CCCCCC2)n1`, for which the Potency entry is “inactive”. The result for `O=C(COC(=O)c1ccccc1)Nc1cccc(S(=O)(=O)N2CCOCC2)c1` reads “inactive”; that for `Cc1ccc(C(C)(C)C)c(OCCCCN2CCCC2)c1`, 20.6 µM (active); that for `Oc1ccccc1-c1nc(/C=C/c2ccc(F)cc2)no1`, “inactive”. The result for `Cc1ccc(NS(=O)(=O)c2ccc3c(c2)oc(=O)n3C)c(C)c1` reads “inactive”; that for `O=c1oc(/C=C/c2ccccc2)nc2ccccc12`, “inactive”. Consider `Cc1cccc(C(=O)OCC(=O)Nc2sccc2C(N)=O)c1C`, for which the Potency entry was “inactive”. As to `CCOc1ccc(S(=O)(=O)Nc2ccc(OC)nc2)cc1`, the Potency entry is “inactive”. The result for `CCCNC(=O)c1cc(C2CCCCN2S(=O)(=O)c2cn(C)cn2)on1` (stereo unspecified) reads “inactive”. In the case of `Cc1ccc(C(=O)N/C(=C/c2ccc(-c3cccc([N+](=O)[O-])c3)o2)C(=O)NCCCN(C)C)cc1`, the Potency entry was “inactive”. `Clc1ccc(CN2CCCCCC2)cc1Cl`: the Potency result was “inactive”. The result for `CN(C)C(=S)N=c1ssc(=S)n1Cc1ccco1` reads 4.11 µM (active); that for `O=C(COC(=O)c1ccccc1O)NCc1ccco1`, “inactive”; that for `Cc1ccccc1NC(=O)c1cc(S(=O)(=O)Nc2cccc(C(=O)O)c2)ccc1Cl`, “inactive”.

Turning to `O=C(Nc1ccccn1)C1CCN(S(=O)(=O)c2ccccc2)CC1`, the Potency is 18.4 µM (active). `O=C1CCc2cc(S(=O)(=O)Nc3cccc(Oc4ccccc4)c3)ccc2N1`: the Potency entry was “inactive”. For the molecule `O=C(COc1cc(Cl)c(Cl)cc1Cl)NC(=O)NC1CCCC1`, the Potency result was “inactive”. Under `CCC1=NN(C(=O)Cc2ccc([N+](=O)[O-])cc2)C(O)(c2ccc(Br)cc2)C1` (stereo unspecified) stands 13 µM (active); under `COc1ccc(C(=O)Nc2nc(-c3ccc(OC)cc3)c(-c3ccc([N+](=O)[O-])cc3)s2)cc1`, “inactive”; under `Fc1ccc2[nH]c3c(N4CCSCC4)ncnc3c2c1`, 3.26 µM (active). Under `O=C(CSc1ccc(Cl)cc1)NC1CC1` stands “inactive”; under `COc1cccc(C(NC(C)=O)c2nc(-c3cnc4ccccc4c3)cs2)c1` (stereo unspecified), “inactive”. As to `COc1cc(OC)c(NC(=O)N2CC3CCCN3c3ccccc32)cc1Cl` (stereo unspecified), the Potency result is “inactive”. The result for `Cc1ccc(C(NC(=O)C2CCN(CCOc3ccc(Cl)cc3Cl)CC2)c2ccccn2)cc1` (stereo unspecified) reads “inactive”; that for `COc1cc(CNc2ncnc3c2ncn3[C@H]2CN(Cc3cccs3)C[C@@H](CO)O2)cc(OC)c1OC`, “inactive”. Under `Cc1ccccc1NC(=O)NNC(=O)OC(C)(C)C` stands “inactive”. In the case of `CCC(c1nnnn1Cc1ccccc1)N(Cc1cc2cc(OC)ccc2[nH]c1=O)CC1CCCO1` (stereo unspecified), the Potency entry was “inactive”. The result for `COC(=O)c1c(NC(=O)CSc2nncs2)sc2c1CCCCC2` reads 23.1 µM (active). Turning to `O=c1cc(CN2CCCCCCC2)c2c(ccc3ccccc32)o1`, the Potency entry was “inactive”.

On to `CCN(CC)c1ccc(NC(=O)c2ccc(Cl)nc2)cc1`, for which the Potency is 4.61 µM (active).

On to `O=C(Nc1cccc(OCC(=O)N2CCOCC2)c1)C1CCCCC1`, for which the Potency result is “inactive”. Under `CCOC(=O)c1c(C)oc2nc(C)nc(Nc3ccc(CC)cc3)c12` stands “inactive”; under `Cc1ccc2c(CN3CCN(S(=O)(=O)c4ccccc4C(F)(F)F)CC3)cc(=O)oc2c1`, “inactive”; under `COc1cc(C(=O)N(Cc2ccc(C(C)C)cc2)C2CCS(=O)(=O)C2)cc(OC)c1OC` (stereo unspecified), “inactive”. `CCOc1ccc2[nH]c(=O)c(CN(Cc3nnnn3Cc3ccccc3)CC3CCCO3)cc2c1` (stereo unspecified): the Potency result is “inactive”.

In the case of `Cc1cc(NC(=O)CSc2nnnn2-c2ccc(F)cc2)no1`, the Potency entry is “inactive”. As to `COc1ccc(NC(=O)c2cc(=O)[nH]c3ccccc23)cc1S(=O)(=O)N1CCOCC1`, the Potency entry was “inactive”. Under `Cc1c(NS(=O)(=O)c2cccc(C(=O)Nc3ccc(SC(F)F)cc3)c2)c(=O)n(-c2ccccc2)n1C` stands 5.17 µM (active); under `CCN1C(=O)[C@@H]2[C@@H]3CN(S(=O)(=O)c4ccccc4C)[C@@H](c4ccc(Cl)cc4)[C@@H]3C(=O)C[C@@H]2C1=O`, “inactive”; under `Nc1nc2c(ncn2[C@@H]2O[C@H](CNS(=O)(=O)N3CCc4ccccc4C3)[C@@H](O)[C@H]2O)c(=O)[nH]1`, “inactive”.
